Measurements: PubChem BioAssay (NCI)
Compounds without any hit were thinned out: in the full panel of roughly 83,000, 20% have a hit.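 Method: cells in 96-well plates; compound added at one concentration; 48 h incubation; percent growth measured; values under 10 scored active.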 Activity calls are given as the source filed them.

Legend:
Test in all cases: NCI-60 one-dose screen, 48 h (100 = growth as untreated, 0 = no growth, -100 = all killed)
Details in all cases: 10 µM unless noted
[1] = system: NCI-H23 lung
[2] = system: NCI-H226 lung
[3] = system: NCI-H322M lung
[4] = system: HOP-62 NSCLC
[5] = system: NCI-H460 lung
[6] = system: HOP-92 NSCLC
[7] = system: NCI-H522 lung
[8] = system: A549/ATCC NSCLC
[9] = system: 786-0 renal
[10] = system: COLO 205 colon

Measured: growth

Cc1cc(NCCCNc2ccnc3cc(Cl)ccc23)nc(Nc2ccc(C(=O)N3CCCCC3)cc2)n1
inactive: [1] 52.5% | [2] 108% | [3] 17.8% | [4] 73.8% | [6] 83.8% | [8] 20.5%
active: [5] 9.68% | [7] -11.6% | [9] -29.5% | [10] -32.1%

COc1ccc(-c2cc(-c3cccnc3)nc3sc4c(N)c(C(C)=O)c(-c5ccccc5)nc4c23)cc1OC
inactive: [1] 66.7% | [2] 94.3% | [3] 90.5% | [4] 76.5% | [5] 78% | [6] 61.9% | [7] 56.6% | [8] 69% | [9] 68.9% | [10] 94.8%

COc1cc(OC)c2c(=O)c3c(CC=C(C)C)cc(OC)c(O)c3oc2c1
inactive: [1] 93.7% | [2] 99.3% | [3] 83.7% | [4] 89.1% | [5] 99.2% | [6] 77% | [7] 53% | [8] 90.8% | [9] 90.1% | [10] 111%

CCOC(=O)c1cnn(CC(C)O)c1NC(=O)NCc1cccc(F)c1 (stereo not given)
inactive: [1] 97.5% | [2] 103% | [3] 97.7% | [4] 100% | [5] 105% | [6] 68% | [7] 66% | [8] 100% | [9] 95.1% | [10] 118%

COC(=O)[C@@]1(C)CC[C@]2(C)CC[C@]3(C)C4=CC=C5C(=CC(=O)C(O)=C5C)[C@]4(C)[C@@H](O)C[C@@]3(C)[C@@H]2C1
inactive: [1] 49.2% | [2] 98.7% | [3] 96.8% | [4] 89.7% | [5] 63.6% | [8] 88.3% | [10] 12.8%
active: [6] -3.8% | [7] -24.2% | [9] -30.3%

COc1ccc(Oc2ccc(/C=C/C(=O)c3ccc(OC)c(OC)c3)cc2)cc1
inactive: [1] 83.7% | [2] 90.9% | [3] 86.7% | [4] 118% | [5] 93.9% | [6] 83.7% | [7] 57.4% | [8] 81.8% | [9] 103% | [10] 91.9%

O=C(CSc1nnnn1-c1ccccc1)Nc1ccc(Oc2ccccc2)cc1
inactive: [1] 101% | [2] 87.5% | [3] 114% | [4] 95.6% | [5] 110% | [6] 75% | [7] 79.3% | [8] 101% | [9] 102% | [10] 110%

Cc1ccc(S(=O)(=O)c2nc(-c3ccccc3)oc2SCC(N)=O)cc1
inactive: [1] 96.8% | [2] 98.1% | [3] 104% | [4] 98.3% | [5] 104% | [6] 83.2% | [7] 76.3% | [8] 96.7% | [9] 95% | [10] 111%

COC(=O)Cn1c2c(c3c(OC)cccc31)C(=O)c1ccccc1-2
inactive: [1] 91.2% | [2] 91.4% | [3] 113% | [4] 87% | [5] 112% | [6] 70.3% | [7] 101% | [8] 100% | [9] 86.6% | [10] 104%

Nc1cc(-c2ccc(Cl)cc2)nn1-c1nnc(/C=C/c2ccco2)c(=O)[nH]1
inactive: [1] 58.8% | [2] 47.4% | [3] 24.4% | [4] 71.3% | [5] 20.4% | [6] 60.3% | [7] 74.9% | [8] 37.3% | [9] 46.9% | [10] 72.6%

C=C(C)[C@@H]1CC[C@]2(C(=O)Nc3ccccn3)CC[C@]3(C)[C@H](CC[C@@H]4[C@@]5(C)CCCNC(C)(C)[C@@H]5CC[C@]43C)[C@@H]12
active: [5] -40.3% | [10] -62.2%
inactive: [1] 19.5% | [2] 43.3% | [3] 65.5% | [4] 30.4% | [6] 41.8% | [7] 12.6% | [8] 23.1% | [9] 33.9%

N#Cc1c(-c2ccccc2)nc2c(c(-c3ccc(Cl)cc3)nn2-c2ccccc2)c1-c1ccc([N+](=O)[O-])cc1
inactive: [1] 96% | [2] 94.7% | [3] 97% | [4] 94.7% | [5] 103% | [6] 103% | [7] 91.7% | [8] 100% | [9] 110% | [10] 110%

O=C1O[C@@H](c2ccccc2Cl)[C@@H]2c3cc4c(cc3CCN12)OCO4
inactive: [1] 103% | [2] 93.7% | [3] 89.3% | [4] 96.2% | [5] 101% | [6] 92.5% | [7] 81.9% | [8] 86.3% | [9] 97.9% | [10] 110%

O=C(CCCCCCCC(=O)N1CCCCC1)N1CCCCC1
inactive: [1] 94.6% | [2] 109% | [3] 115% | [4] 110% | [5] 98.7% | [6] 98.8% | [7] 88.8% | [8] 102% | [9] 105% | [10] 113%

Cc1cccc(N=Nc2cccc(C)c2)c1
inactive: [1] 92.5% | [2] 100% | [3] 98.5% | [4] 104% | [5] 102% | [6] 85.9% | [7] 97.4% | [8] 104% | [9] 116% | [10] 111%

C/C=C1/CN(CCCCC)CC[C@H]1C(=O)c1cc2ccccc2[nH]1
inactive: [1] 85.1% | [2] 92.9% | [3] 86.6% | [4] 85.5% | [5] 97.3% | [6] 52.3% | [7] 88.1% | [8] 100% | [9] 99.9% | [10] 98.9%

CCN(CC)CCn1c2ccc(OC)cc2c2sc3cc(O)ccc3c(=O)c21
active: [5] 8.17%
inactive: [1] 23.9% | [2] 112% | [3] 34.2% | [4] 34.4% | [6] 61.8% | [7] 42.2% | [8] 17.9% | [9] 26.1% | [10] 23%

CCCCC#Cc1c(I)n(C2OC(CO[Si](C)(C)C(C)(C)C)C3OC(C)(C)OC32)c(=O)n(C(=O)c2ccccc2)c1=O (stereo not given)
active: [6] -37.6% | [10] -46.9%
inactive: [1] 51.9% | [2] 67.7% | [3] 110% | [4] 94.8% | [5] 68.5% | [7] 71% | [8] 67.7% | [9] 64.1%

O=[N+]([O-])c1ccccc1Nc1ccc2ccccc2c1
inactive: [1] 97.7% | [2] 97.1% | [3] 108% | [4] 82.7% | [5] 84.4% | [6] 82.9% | [7] 87.8% | [8] 47.8% | [9] 83.5% | [10] 72.5%

c1ccc(Cn2cc3c(c2-c2ccccc2)CCc2cnoc2-3)cc1
inactive: [1] 78.8% | [2] 83.6% | [3] 95.6% | [4] 75.1% | [5] 53.7% | [6] 65.8% | [7] 56.6% | [8] 59.6% | [9] 80.2% | [10] 80.5%

CSc1nc(-c2ccco2)c(C#N)c(=O)n1C
inactive: [1] 66.1% | [2] 101% | [3] 89.6% | [4] 89.5% | [5] 105% | [6] 91.6% | [7] 100% | [8] 100% | [9] 104% | [10] 97.2%

c1cc(OCCN2CCCC2)ccc1CNc1ccc2nc(CCC3CCCCC3)[nH]c2c1
active: [9] -60.1% | [10] -73.9%
inactive: [1] 81.9% | [2] 51.3% | [3] 78.2% | [4] 57.8% | [5] 52.6% | [6] 25.3% | [7] 63.2% | [8] 50.2%

Clc1ccc2nn3c4ccccc4c(OCCN4CCOCC4)nc3c2c1
inactive: [1] 87.1% | [2] 94.6% | [3] 84.4% | [4] 90.6% | [5] 99.9% | [6] 72.9% | [7] 74.5% | [8] 91.8% | [9] 80.9% | [10] 90%

COc1ccc(-c2nc3ccc(C)cc3c3c2c(=O)n(C)c(=O)n3C)cc1OC
inactive: [1] 98.8% | [2] 108% | [3] 118% | [4] 112% | [5] 112% | [6] 99.2% | [7] 107% | [8] 89.9% | [9] 103% | [10] 109%

COc1ccc(-c2cc(C(=O)N3N=C(c4ccc(N)cc4)CC3c3ccc(Cl)cc3)c3cc(OC)ccc3n2)cc1 (stereo not given)
inactive: [1] 67.6% | [2] 89.1% | [3] 90.9% | [4] 66.6% | [5] 105% | [6] 59.2% | [7] 44.9% | [8] 86.5% | [9] 19.2% | [10] 96.3%

CCCOC(=O)Nc1nc2ccc(SCC)cc2s1
inactive: [1] 91.9% | [2] 92.9% | [3] 99.3% | [4] 81.4% | [5] 79.6% | [6] 96.1% | [7] 65.6% | [8] 80.5% | [9] 93.9% | [10] 72.2%

Nc1nc(C(=O)N/N=C/c2ccc(F)cc2)nn1-c1ccc(S(N)(=O)=O)cc1
inactive: [1] 101% | [2] 99% | [3] 91.1% | [4] 98.8% | [5] 106% | [6] 98.9% | [7] 88.8% | [8] 95% | [9] 97.2% | [10] 112%
